Bioassay records as filed in PubChem.
CYP2C19 inhib = blockers of cytochrome P450 2C19 activity – biochemical, luminescence, ADME assay, primary screen. P33261. inhibition, % at 5 µM. CYP2C19 Supersomes, luciferin-H EGE luminescence, 30 min. hit rate 21% among 96,000;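 active = CYP2C19 inhibition above a set limit at 5 µM in the primary screen, cut at about 50% in these data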;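 note: plate controls were negative control wells for no effect and 2.5 mM tranylcypromine positive control for full effect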
D1 allo mod = D1 CRE-luciferase signal change, two-sided – cell-based, HEK293 D1, dopamine EC30, D1 allosteric modulator project, primary screen. dopamine EC30 potentiation; actives deviate in either direction. B-score at 10 µM. hit rate 5.9% among 58,000. D(1A) dopamine receptor (Homo sapiens), P21728;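 active = luminescence count or its row- and column-corrected plate score outside the 99.7% band of the plate's sample wells, on either side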
CYP2C9 act = human CYP2C9 activators, primary screen, biochemical, luminescence. recombinant CYP2C9, luciferin-H conversion; active compounds read high; factor 1 = untreated enzyme, 0 = blocked. activation factor at 5 µM. hit rate 1.4% among 96,000. AID 1024, 2008;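 active = activation factor of 2 or more for CYP2C9 at a 5 µM dose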;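 note: 0 = sulfaphenazole-blocked wells and 1 = vehicle-only wells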
Target sequence (P11712 whole entry, looked up): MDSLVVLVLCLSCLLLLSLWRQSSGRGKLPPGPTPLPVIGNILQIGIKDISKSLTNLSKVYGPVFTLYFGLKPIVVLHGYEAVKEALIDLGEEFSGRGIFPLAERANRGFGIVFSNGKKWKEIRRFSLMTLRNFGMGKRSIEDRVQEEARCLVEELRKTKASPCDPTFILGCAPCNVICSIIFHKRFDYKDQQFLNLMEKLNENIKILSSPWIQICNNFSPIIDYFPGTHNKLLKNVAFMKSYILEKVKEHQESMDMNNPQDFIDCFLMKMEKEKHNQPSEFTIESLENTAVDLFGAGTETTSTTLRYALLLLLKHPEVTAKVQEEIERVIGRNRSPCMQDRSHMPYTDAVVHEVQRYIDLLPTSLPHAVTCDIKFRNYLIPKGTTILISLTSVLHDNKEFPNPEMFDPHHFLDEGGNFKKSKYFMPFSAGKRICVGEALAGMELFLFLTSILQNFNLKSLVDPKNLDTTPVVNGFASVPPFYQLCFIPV
CYP2C19 act = human CYP2C19 activators, primary screen, biochemical, luminescence | Cytochrome P450 2C19 (Homo sapiens), P33261 | recombinant CYP2C19, luciferin-H EGE luminescence; active compounds read high; 0 = fully inhibited enzyme, 1 = untreated enzyme | activation factor at 5 µM | 96,000 tested, under 10 active | AID 1025, 2008;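 active = activation factor of at least 2 at 5 µM in the primary screen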;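 note: 0 = wells with 2.5 mM tranylcypromine and 1 = vehicle-only wells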
hDAT+cocaine = changed hDAT dopamine uptake under cocaine IC80, either direction, primary screen, cocaine antagonist project, cell-based, LLC-PK1 hDAT, [14C]-dopamine uptake, MLSMR; Sodium-dependent dopamine transporter (Homo sapiens), Q01959; LLC-PK1 hDAT cells, [14C]-dopamine uptake with cocaine IC80; actives deviate in either direction; B-score at 10 µM; hit rate 1.3% among 110,000;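 active = Z score or B-score, a plate-position-corrected score, falls beyond the plate's 99.7% confidence bounds, in either direction; inactive = both scores lie inside the 99.7% bounds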;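 note: scored against the spread of the other compound wells on the same plate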
CYP2C9 inhib = blockers of cytochrome P450 2C9 activity – biochemical, luminescence, ADME assay, primary screen. CYP2C9 Supersomes, luciferin-H conversion. inhibition, % at 5 µM. hit rate 20% among 96,000. AID 777, 2007;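 active = blocking of liver enzyme CYP2C9 beyond about 50% at 5 µM, limit read from the data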
Active calls of the source: *; . = not tested or not shown. Most compounds without a hit are left out; they make up all but 28% or so of the library.

SMILES	CYP2C19 inhib	D1 allo mod	CYP2C9 act	CYP2C19 act	hDAT+cocaine	CYP2C9 inhib
O=C(Nc1nc2c(s1)COc1ccccc1-2)c1cccs1	36.2	0.89	0.4	0.6	0.794	62.8*
Cc1ccc2c(c1)nnn2C1CCN(C(=O)c2cccs2)CC1	67.1*	-0.061	0.3	0.3	-0.23	71.9*
O=c1[nH]c2ccc(Cl)cc2c(=O)n1Cc1ccco1	5.7	.	1	0.9	0.181	-4.9
O=C1CC2C(CC(OC(=O)c3ccc(-c4ccccc4)cc3)C2CO)O1 (stereo not drawn)	48.4	.	0.3	0.5	0.816	71.8*
CCO[C@@H]1OC(C(=O)NCc2ccccc2)=C[C@H](c2ccc(C(F)(F)F)cc2)[C@H]1CCCO	.	.	.	.	0.783	.
CCOC(=O)c1ccccc1NC(=O)CSc1nnc(Cc2cccn2C)n1-c1ccc(F)cc1	24.2	0.865	0.4	0.8	1.2	56.8*
Cn1c(=O)c2c(nc(OCc3cccnc3)n2Cc2c(F)cccc2Cl)n(C)c1=O	17.0	0.517	0.5	0.8	2.08	51.5*
C=CCc1cccc2cc(C(=O)NCc3ccc(C(=O)OCC)o3)c(=O)oc12	43.8	.	0.6	0.6	0.16	39.9
Cc1ccc(SCCNC(=O)CN(c2ccc3c(c2)OCO3)S(C)(=O)=O)cc1	91.8*	0.38	0.1	0.1	0.836	91.7*
O=C(Nc1ccccc1)OC1C2CCC1C(N1CCCCC1)CC2 (stereo not drawn)	18.2	-0.756	0.9	0.8	0.0895	12.6
CCOCCCN1CC(C(=O)NCCc2ccc(C)cc2)CC1=O (stereo not drawn)	-7.8	-0.469	0.8	1.1	0.239	21.9
O=C(O)C1=C[C@H](c2ccc(Br)cc2)C[C@H](OCCCCO)O1	.	.	.	.	-0.837	.
COC(=O)c1ccccc1NC(=O)N1CCN(C(=O)c2ccco2)CC1	52.1*	-0.0363	1	0.5	.	1.0
COc1ccc(-n2c(SCc3nnc(-c4ccccc4)o3)nnc2-c2ccccc2)cc1	54.0*	.	0.5	0.5	0.912	46.7
CCOC(=O)c1cccc2c1-c1ccccc1/C2=N/O	41.8	0.232	0.3	0.6	0.464	66.5*
N#Cc1nc(Cc2cccc3ccccc23)oc1NCc1ccc(F)cc1	51.5*	0.138	0.1	0.5	0.859	89.9*
CC(=O)NC12CC3CC(C1)CC(C(=O)Nc1nccs1)(C3)C2	84.7*	0.165	0.4	0.2	0.949	55.7*
Cc1cc(C)cc(N(CC(=O)N2CCC(C)CC2)S(=O)(=O)c2ccccc2)c1	12.8	.	0.5	0.9	0.356	49.9
Cc1cc(C)cc(C(=O)NC(CC(N)=O)c2ccc(NC3CCCCC3)c([N+](=O)[O-])c2)c1 (stereo not drawn)	.	.	.	.	-1.07	.
C[C@@H](C(=O)Nc1ccc2ccccc2c1)[C@H]1C[C@]1(C)[C@H](NS(=O)(=O)c1ccccc1)c1ccccc1	.	.	.	.	2.12	.
Cc1ccc(N(C)S(=O)(=O)c2ccc(C)cc2)cc1	89.9*	.	0.5	0.1	-0.784	50.8*
O=C(N/N=C/c1cn(-c2ccccc2)nc1-c1ccccc1)c1ccco1	-4.7	.	1	1	0.278	-1.0
O=C1CCCN1c1ccc(S(=O)(=O)NCCOc2ccccc2)cc1	.	.	.	.	-0.457	.
COC(=O)C(CCCCNC(=O)OCc1ccccc1)NC(=O)CN (stereo not drawn)	51.1*	0.63	0.6	0.5	0.216	43.5
Cc1cccc(C)c1N1CCN(S(=O)(=O)c2ccc(F)cc2)CC1	96.7*	0.198	0.1	0	0.148	93.4*
SMILES	CYP2C19 inhib	D1 allo mod	CYP2C9 act	CYP2C19 act	hDAT+cocaine	CYP2C9 inhib
O=c1[nH]cn[nH]1	.	.	.	.	0.927	.
COc1cccc(C(=O)N2CCCC(c3nc(-c4cccs4)no3)C2)c1 (stereo not drawn)	86.3*	-0.218	0.3	0.1	1.47	67.6*
CCCCCCC(C)n1cc(C(C)=O)c(=O)[nH]c1=O (stereo not drawn)	10.7	.	1.1	0.9	.	-6.0
Cc1ccc(C(=O)CSc2nnc(-c3ccco3)n2Cc2ccccc2)cc1	58.0*	-0.749	0.4	0.4	0.166	61.6*
CS(=O)(=O)N(CC(=O)N1CCN(c2ccc(F)cc2)CC1)c1ccc(F)c(Cl)c1	71.2*	.	1.9	0.3	0.195	-86.8
Cc1c(NS(=O)(=O)c2ccc3c(c2)OCCO3)cccc1-c1nc2cccnc2s1	100.4*	.	0.2	0	0.568	82.7*
CCCCN(C)S(=O)(=O)c1cc(Br)cc2c1N(C(=O)C1CC1)CC2	86.5*	1.44	0.8	0.1	.	17.5
Nc1nc(SCC(=O)Nc2cc(-c3ccccc3)nn2-c2ccccc2)n[nH]1	93.6*	.	0.4	0.1	1.36*	60.5*
COc1ccc(C(=O)Nc2cc(C)cc(C)c2)cc1S(=O)(=O)N1CCOCC1	26.4	.	1	0.7	0.027	1.8
CC(C)COc1ccc(C(=O)Nc2scc(-c3ccc(Cl)cc3Cl)c2C(N)=O)cc1	29.5	.	0.3	0.7	.	67.3*
Cc1ccc(NC(=O)COc2ccc(Br)cc2CO)cc1	73.9*	.	0.4	0.3	-0.71	56.4*
CCCOc1ccc(CSc2nc3ccccc3[nH]2)cc1	38.7	.	0.1	0.6	.	89.8*
CCOc1ccc(C(=O)Nc2ccc(S(=O)(=O)N3CCOCC3)cc2)cc1OCC	-7.0	0.771	0.9	1.1	0.63	8.9
CSCCC(NC(=O)c1ccco1)C(=O)O (stereo not drawn)	-5.7	-1.35	1.2	1.1	0.0279	-17.8
O=C(NCc1ccco1)C1CCC(N2C(=O)c3ccccc3C2=O)CC1 (stereo not drawn)	24.5	1.16	0.6	0.8	-0.0272	38.5
O=C(Nc1ccccc1)c1nnsc1S(=O)c1ccc(Cl)cc1 (stereo not drawn)	-5.7	.	0.4	1.1	-1.31	64.1*
CCN=C(NCC)SC1CC(=O)N(c2ccc(F)cc2)C1=O (stereo not drawn)	.	.	.	.	0.39	.
COc1ccc(C(=O)N(C(C)C)C(C)C)c(OC)c1	4.4	.	0.9	1	0.529	9.9
Cc1cc(C)cc(N(CC(=O)N2CCC(C)CC2)S(C)(=O)=O)c1	13.2	-0.656	2.2*	0.9	0.593	-123.3
CC(OC(=O)CNC(=O)c1ccc2c(c1)OCO2)C(=O)NCCC1=CCCCC1 (stereo not drawn)	62.6*	-0.158	0.6	0.4	-0.536	40.9
